Assay outcomes: PubChem BioAssay, National Center for Advancing Translational Sciences (NCATS)
FLuc modulator: firefly luciferase modulation, counter-screen for miR-21 project | P08659 | purified FLuc, Km substrates, luminescence inhibition | Potency, µM (series often up to 57.5 µM), actives largely listed as inhibitors | 6.9% of 360,000 active | AID 588342; also: nearly all actives have a fitted effect of over 55% in size
Target sequence (P08659 whole entry, looked up): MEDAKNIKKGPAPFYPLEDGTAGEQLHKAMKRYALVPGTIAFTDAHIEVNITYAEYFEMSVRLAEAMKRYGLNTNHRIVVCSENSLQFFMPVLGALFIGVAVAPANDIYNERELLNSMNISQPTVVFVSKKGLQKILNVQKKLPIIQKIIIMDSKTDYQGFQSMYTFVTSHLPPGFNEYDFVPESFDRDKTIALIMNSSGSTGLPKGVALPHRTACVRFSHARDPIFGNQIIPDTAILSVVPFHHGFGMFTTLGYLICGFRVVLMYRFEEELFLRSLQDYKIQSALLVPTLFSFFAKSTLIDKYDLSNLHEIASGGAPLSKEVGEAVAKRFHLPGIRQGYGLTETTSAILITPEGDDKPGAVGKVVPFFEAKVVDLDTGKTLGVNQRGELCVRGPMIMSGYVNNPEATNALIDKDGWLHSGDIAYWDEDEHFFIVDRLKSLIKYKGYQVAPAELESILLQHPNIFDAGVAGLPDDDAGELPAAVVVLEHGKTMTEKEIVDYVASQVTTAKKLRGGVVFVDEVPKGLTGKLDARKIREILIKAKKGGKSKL
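Purified P. pyralis luciferase (10nM final) with 10uM D-luciferin and 10uM ATP (Km levels) in 50mM Tris acetate pH 7.5, 10mM Mg acetate, 0.01% Tween-20, 0.05% BSA; qHTS 6-point titration, ~60 µM downward; luminescence read.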
Rab9 promoter act: Rab9 promoter activation. Potency, µM (top dose mostly 9.22 µM), most hits filed as activators. Huh7 Rab9 promoter-luciferase reporter, luminescence, 24 h. 2.8% of 320,000 active. AID 485297; also: nearly all actives have a fitted effect of over 60% in size
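Huh7 reporter line, Rab9 promoter upstream of luciferase. Compound exposure 24 h at 37 °C in reduced-serum medium with 10% FBS. Read-out: luminescence.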
NPC1 prom act: NPC1 promoter activation; Potency, µM (highest dose often 9.22 µM), hits mostly activators; AID 485313; Huh7 NPC1 promoter luciferase reporter, 24 h; 2.4% of 320,000 active; also: nearly all actives have a fitted effect of over 60% in size
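Luminescence read-out of NPC1 promoter-driven luciferase in stably transfected Huh7 cells; compounds delivered in DMSO and left 24 h at 37C, 5% CO2, qHTS titration format.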
SMN2 splice up: increases expression of the SMN2 splice variant | Potency, µM (top dose mostly 46.1 µM), usual class: activators | AID 1458 | 2.8% of 210,000 active | HEK293 SMN2-luciferase splicing reporter, luminescence, 30-36 h; also: nearly all actives have a fitted effect of over 55% in size
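HEK293 cells carry an SMN2 minigene-luciferase reporter in which exon 7 inclusion puts luciferase in frame. Cells were seeded at 2000 cells/well, attached for 10-12 hours, then exposed to compounds for 30-36 hours at 37C before ONE-Glo luminescence.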
ELG1 genotox: inducers of genotoxicity in HEK293T ELG1-luciferase cells; AID 504466; Potency, µM (doses to about 46 µM), hits mostly activators; 1.3% of 330,000 active; HEK293T ELG1-luciferase reporter, luminescence, 16 h; also: nearly all actives have a fitted effect of over 60% in size
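Genotoxicity was scored as increased ELG1-luciferase reporter signal, measured by ONE-Glo luminescence (30 min, room temperature). Compound or vehicle exposure of the HEK293T reporter cells lasted 16 hr at 37°C.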
A number is an active result; [ ] = another dose, or the depositor's remark. Shown are actives, neighbours in structure and some others; about 7.4% of the full set was active somewhere. Calls follow the shape of the dose curve; as a rule, active = well fitted curve in the direction sought with a large enough effect; inconclusive = small, poorly fitted or top-dose-only effect, or another doubt; inactive = no such curve, though single readings can be large; an effect the other way counts as inactive or inconclusive.

Screening Cc1ccc(OC(=O)c2oc3ccc(F)cc3c2C)c(C)c1 returned FLuc modulator 7.57µM, Rab9 promoter act inactive, NPC1 prom act inactive, SMN2 splice up inactive and ELG1 genotox inactive.
Screening COc1cc(C(=S)N2CCCC2)ccc1OCc1ccc(C)cc1 returned FLuc modulator inconclusive, Rab9 promoter act inconclusive, NPC1 prom act inconclusive and ELG1 genotox 21µM.
For COc1cc(/C=N/Nc2ccc(C(F)(F)F)cn2)cc(OC)c1O the results were FLuc modulator inconclusive, Rab9 promoter act inactive, NPC1 prom act inactive, SMN2 splice up inactive and ELG1 genotox inactive.
`O=C(O)C1CC(=O)N(c2ccc(OCc3ccc(Cl)cc3Cl)cc2)C1` (configuration not stated) gave FLuc modulator 17µM, Rab9 promoter act inactive, NPC1 prom act inactive, SMN2 splice up inactive and ELG1 genotox inactive.
Screening Cc1noc(NS(=O)(=O)c2ccc(N/C=C\C(=O)c3ccc4c(c3)OCO4)cc2)c1C returned FLuc modulator 9.5µM, Rab9 promoter act inactive, NPC1 prom act inactive, SMN2 splice up inactive and ELG1 genotox inactive.
`Cc1sc2ncn(CC(=O)Nc3ccc(C(C)C)cc3)c(=O)c2c1S(=O)(=O)N1CCN(c2ncccn2)CC1` gave FLuc modulator inactive and SMN2 splice up inactive.
For O=C(O)CCNC(=O)/C(=C\C=C\c1ccccc1)NC(=O)c1ccccc1 the results were FLuc modulator inactive, Rab9 promoter act inactive, NPC1 prom act inactive and ELG1 genotox inactive.
Screening CCc1cccc(C)c1NC(=O)CN1C(=O)c2ccccc2Sc2ncccc21 returned FLuc modulator inactive.
`O=C(Nc1ccccc1)C1=C[C@H](c2ccc3c(c2)OCO3)C[C@H](OCCCCO)O1` gave FLuc modulator 15µM, Rab9 promoter act inactive, NPC1 prom act inactive and ELG1 genotox inactive.
CC1(C)[C@@H]2CC[C@@](C)(C2)[C@H]1OC(=O)c1ccccc1C(=O)O was read as SMN2 splice up inactive[9.22 µM].
For O=C1ON=C(c2cccc([N+](=O)[O-])c2)/C1=C/c1ccc(O)cc1 the results were FLuc modulator 17µM, Rab9 promoter act inactive, NPC1 prom act inactive, SMN2 splice up inactive and ELG1 genotox inconclusive.
For COc1ccc2c(C)c(CCC(=O)NCCc3ccc(OC)c(OC)c3)c(=O)oc2c1 the results were FLuc modulator inactive and SMN2 splice up inactive.
O=C(NC(=S)Nc1ccccc1O)c1ccc(Cl)cc1Cl was read as FLuc modulator 19µM, Rab9 promoter act inconclusive, NPC1 prom act inconclusive, SMN2 splice up inactive and ELG1 genotox inconclusive.
Cc1ccc(CSc2nnc(-c3ccco3)o2)cc1 was read as FLuc modulator 12µM, Rab9 promoter act 4µM, NPC1 prom act inconclusive, SMN2 splice up inactive and ELG1 genotox inconclusive.
CCOC(=O)Cn1cncc1-c1ccc([N+](=O)[O-])cc1 was read as FLuc modulator 24µM, Rab9 promoter act inconclusive, NPC1 prom act inactive, SMN2 splice up inconclusive and ELG1 genotox inactive.
Cc1ccc(NC(=O)c2ncn(-c3ccccc3)n2)c(Cl)c1 was read as FLuc modulator inconclusive and SMN2 splice up inactive.
For COc1cccc(C(=O)Nc2nnc(C3CCCO3)s2)c1 (configuration not stated) the results were FLuc modulator 15µM, Rab9 promoter act 2.2µM, NPC1 prom act 2.8µM, SMN2 splice up 11µM and ELG1 genotox inconclusive.
`Cc1ccc(C)c(CSc2nnc(-c3ccccn3)n2N)c1` gave FLuc modulator inactive, Rab9 promoter act inactive, NPC1 prom act inactive, SMN2 splice up inactive and ELG1 genotox inactive.
CN1CCN(NC(=O)c2cccc(F)c2)CC1 was read as FLuc modulator inactive, Rab9 promoter act inactive, NPC1 prom act inactive, SMN2 splice up inactive and ELG1 genotox inactive.
Screening Nc1[nH]n(-c2ccccc2)c(=O)c1N=Nc1ccc2ncsc2c1 returned FLuc modulator 19µM, Rab9 promoter act inactive, NPC1 prom act inactive and ELG1 genotox inactive.
Screening CCOc1ccccc1C1C(C(=O)Nc2ccccc2)=C(C)Nc2nc(SCC(=O)c3ccc(C)cc3)nn21 (configuration not stated) returned FLuc modulator inactive.
Screening Cc1cccc(NC(=O)Nc2ccc(F)cc2)n1 returned FLuc modulator 8.5µM, Rab9 promoter act inconclusive, NPC1 prom act inconclusive, SMN2 splice up inactive and ELG1 genotox inactive.
Screening O=C1N=c2ccccc2=C1c1sc(NS(=O)(=O)c2ccccc2)nc1O returned FLuc modulator inconclusive, Rab9 promoter act inactive, NPC1 prom act inactive, SMN2 splice up inactive and ELG1 genotox inactive.
N=C(N)CCNC(=O)[C@@H]1CCC(N)=N1 was read as SMN2 splice up inactive[9.22 µM].
